From PubChem BioAssay AID1159580 (chemical genetic matrix, 2015)
Among all 5,500 compounds or so, about 2,000 (36%) were called active. Not shown: some 18% with an inconclusive outcome. Rule as the data show it: active = normalized growth mostly below about 0.91 (no sharp cut-off); inconclusive = no clear call, values can overlap the other calls; inactive = mostly above about 0.92. Some of the results follow.

Test: chemical genetic growth profiling, strain panel (AID 1159580);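 also: tested at 20 µM; growth read once vehicle control cultures reached saturation at 30 °C; 1 = growth at the plate median or of vehicle wells; lower values mean less growth of the strain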
Details: S. cerevisiae deletion strains, growth OD
[1] = locus YAL013W, strain DEP1, active compounds read low
[2] = locus YBR229C, strain ROT2, active compounds read low
[3] = locus YCL061C, strain MRC1, active compounds read low
[4] = locus YDL101C, strain DUN1, active compounds read low
[5] = locus YDR150W, strain NUM1, active compounds read low
[6] = locus YEL061C, strain CIN8, active compounds read low
[7] = locus YGR078C, strain PAC10, active compounds read low
[8] = locus YHR030C, strain SLT2, active compounds read low
[9] = locus YHR087W, strain rtc3, active compounds read low
[10] = locus YJR043C, strain POL32, active compounds read low
[11] = locus YJR075W, strain HOC1, active compounds read low
[12] = locus YLR039C, strain RIC1, active compounds read low
[13] = locus YLR058C, strain SHM2 (second series), active compounds read low
[14] = locus YLR085C, strain ARP6, active compounds read low
[15] = locus YLR262C, strain YPT6, active compounds read low
[16] = locus YML094W, strain GIM5, active compounds read low
[17] = locus YMR219W, strain ESC1, active compounds read low
[18] = locus YMR263W, strain SAP30, active compounds read low
[19] = locus YNL153C, strain GIM3, active compounds read low
[20] = locus YNL298W, strain CLA4 (second series), active compounds read low
[21] = locus YNL322C, strain KRE1, active compounds read low
[22] = locus YNR030W, strain Alg12, active compounds read low
[23] = locus YPL055C, strain LGE1, active compounds read low
[24] = locus YPL241C, strain CIN2, active compounds read low
[25] = locus YPR135W, strain CTF4, active compounds read low
[26] = locus YAR019C, strain CDC15, active compounds read low
[27] = locus YBL105C, strain PKC1, active compounds read low
[28] = locus YBR135W, strain CKS1, active compounds read low
[29] = locus YBR136W, strain MEC1, active compounds read low
[30] = locus YBR160W, strain CDC28, active compounds read low
[31] = locus YDL017W, strain CDC7, active compounds read low
[32] = locus YDL028C, strain MPS1, active compounds read low
[33] = locus YDL108W, strain KIN28, active compounds read low
[34] = locus YDL132W, strain cdc53, active compounds read low
[35] = locus YDL214C, strain PRR2, active compounds read low
[36] = locus YDR052C, strain DBF4, active compounds read low
[37] = locus YDR054C, strain cdc34, active compounds read low
[38] = locus YDR226W, strain ADK1, active compounds read low
[39] = locus YDR477W, strain SNF1, active compounds read low
[40] = locus YER123W, strain YCK3, active compounds read low
[41] = locus YER133W, strain GLC7, active compounds read low
[42] = locus YFL009W, strain cdc4, active compounds read low
[43] = locus YFL029C, strain CAK1, active compounds read low
[44] = locus YFR003C, strain YPI1, active compounds read low
[45] = locus YFR019W, strain FAB1, active compounds read low
[46] = locus YFR028C, strain CDC14, active compounds read low
[47] = locus YGR040W, strain KSS1, active compounds read low
[48] = locus YGR052W, strain FMP48, active compounds read low
[49] = locus YGR092W, strain DBF2, active compounds read low
[50] = locus YHR079C, strain IRE1, active compounds read low
[51] = locus YHR082C, strain KSP1, active compounds read low
[52] = locus YHR205W, strain SCH9, active compounds read low
[53] = locus YIL147C, strain SLN1, active compounds read low
[54] = locus YJL095W, strain BCK1, active compounds read low
[55] = locus YJL128C, strain PBS2, active compounds read low
[56] = locus YJL157C, strain FAR1, active compounds read low
[57] = locus YJR016C, strain ILV3, active compounds read low
[58] = locus YJR066W, strain TOR1 (second series), active compounds read low
[59] = locus YJR066W, strain TOR1, active compounds read low
[60] = locus YKL048C, strain ELM1, active compounds read low
[61] = locus YKL067W, strain YNK1, active compounds read low
[62] = locus YKL101W, strain HSL1, active compounds read low
[63] = locus YKL193C, strain SDS22, active compounds read low
[64] = locus YKL203C, strain TOR2, active compounds read low
[65] = locus YLR113W, strain HOG1, active compounds read low
[66] = locus YLR133W, strain CKI1, active compounds read low
[67] = locus YLR403W, strain SFP1, active compounds read low
[68] = locus YML070W, strain DAK1, active compounds read low
[69] = locus YMR001C, strain CDC5, active compounds read low
[70] = locus YMR205C, strain PFK2 (second series), active compounds read low
[71] = locus YMR277W, strain FCP1, active compounds read low
[72] = locus YNL006W, strain LST8, active compounds read low
[73] = locus YNL020C, strain ARK1, active compounds read low
[74] = locus YNL161W, strain CBK1, active compounds read low
[75] = locus YNL183C, strain NPR1, active compounds read low
[76] = locus YNL207W, strain RIO2, active compounds read low
[77] = locus YNL222W, strain SSU72, active compounds read low
[78] = locus YNL307C, strain MCK1 (second series), active compounds read low
[79] = locus YOL078W, strain AVO1, active compounds read low
[80] = locus YOL136C, strain PFK27, active compounds read low
[81] = locus YOR061W, strain CKA2, active compounds read low
[82] = locus YOR119C, strain RIO1, active compounds read low
[83] = locus YOR231W, strain MKK1, active compounds read low
[84] = locus YOR329C, strain SCD5, active compounds read low
[85] = locus YPL031C, strain PHO85, active compounds read low
[86] = locus YPL153C, strain RAD53, active compounds read low
[87] = locus YPL204W, strain HRR25, active compounds read low
[88] = locus YPL209C, strain IPL1, active compounds read low
[89] = locus YPL256C, strain CLN2, active compounds read low
[90] = locus YPR025C, strain CCL1, active compounds read low
[91] = locus YPR106W, strain ISR1, active compounds read low
[92] = locus YPR111W, strain DBF20, active compounds read low
[93] = strain NNK1, active compounds read low
[94] = strain TSCII, active compounds read low

Measured: normalized growth

Cc1c(Cl)cccc1NC(=S)Nc1ccc(Cl)cc1C(=O)c1ccccc1
inactive: [1] 0.999 | [2] 0.991 | [3] 0.985 | [4] 0.993 | [5] 0.987 | [6] 1 | [7] 0.968 | [8] 0.894 | [9] 0.99 | [10] 0.989 | [11] 0.971 | [12] 0.907 | [13] 1.01 | [14] 0.969 | [15] 0.946 | [16] 0.98 | [17] 0.991 | [18] 0.993 | locus YMR307W, strain GAS1, active compounds read low 0.924 | [19] 0.984 | [20] 0.987 | [21] 0.986 | [22] 0.969 | [23] 0.98 | [24] 0.969 | [25] 0.956

O=C(NNC(=S)Nc1ccc(F)cc1)c1ccccc1Cl
inactive: [1] 0.987 | [2] 1 | [3] 1 | [4] 1.04 | locus YDL134C, strain PPH21, active compounds read low 0.976 | [5] 0.987 | [6] 0.958 | [7] 0.972 | locus YGR229C, strain SMI1, active compounds read low 0.97 | [8] 0.948 | [9] 0.977 | [10] 1.01 | [11] 1.01 | locus YKL190W, strain CNB1, active compounds read low 0.966 | [12] 0.933 | [13] 0.98 | [14] 0.897 | [15] 0.963 | [16] 0.96 | [17] 1.01 | [18] 0.977 | locus YNL128W, strain TEP1, active compounds read low 0.971 | [19] 1.01 | [20] 0.923 | [21] 0.997 | [22] 0.94 | [23] 0.921 | [24] 1.01 | [25] 0.982
active: locus YOL006C, strain TOP1, active compounds read low 0.629

Cc1cc(Cl)ccc1NC(=S)NNC(=S)Nc1ccc(F)cc1
active: [8] 0.763
inactive: [26] 0.968 | [27] 0.974 | [28] 0.972 | [29] 0.97 | [30] 0.966 | [31] 0.975 | [32] 0.969 | [4] 0.973 | [33] 0.97 | [34] 0.966 | [35] 0.943 | [36] 0.968 | [37] 0.943 | [38] 0.971 | [39] 0.898 | [40] 0.878 | [41] 0.925 | [42] 0.964 | [43] 0.965 | [44] 0.957 | [45] 0.964 | [46] 0.956 | [47] 0.912 | [48] 1.04 | [49] 0.863 | [50] 0.902 | [51] 0.986 | [52] 0.914 | [53] 0.964 | [54] 0.869 | [55] 0.93 | [56] 0.919 | [57] 0.96 | [58] 0.911 | [59] 0.917 | [60] 0.97 | [61] 0.916 | [62] 0.935 | [63] 0.964 | [64] 0.954 | [65] 0.929 | [66] 0.926 | [67] 0.896 | [68] 0.928 | [69] 0.965 | [70] 0.939 | [71] 0.95 | [72] 0.964 | [73] 0.921 | [74] 0.973 | [75] 0.923 | [76] 0.961 | [77] 0.972 | [78] 0.9 | [79] 0.957 | [80] 0.916 | [81] 0.937 | [82] 0.977 | [83] 0.924 | [84] 0.972 | [85] 0.899 | [86] 0.884 | [87] 0.861 | [88] 0.969 | [89] 0.904 | [90] 0.973 | [91] 0.971 | [92] 0.969 | [93] 0.96 | [94] 0.966

N#CCC(=O)NNC(=S)Nc1ccc(Cl)c(Cl)c1
inactive: [26] 0.991 | [27] 0.985 | [28] 0.981 | [29] 0.983 | [30] 0.991 | [31] 0.987 | [32] 0.986 | [4] 0.981 | [33] 0.98 | [34] 0.974 | [35] 0.938 | [36] 0.988 | [37] 0.98 | [38] 0.982 | [39] 0.929 | [40] 0.895 | [41] 0.92 | [42] 0.98 | [43] 0.989 | [44] 0.979 | [45] 0.969 | [46] 0.979 | [47] 0.93 | [48] 0.955 | [49] 0.965 | [8] 0.931 | [50] 0.965 | [51] 1.04 | [52] 0.96 | [53] 0.986 | [54] 0.932 | [55] 0.943 | [56] 0.931 | [57] 0.978 | [58] 0.913 | [59] 1.07 | [60] 0.97 | [61] 0.936 | [62] 0.942 | [63] 0.975 | [64] 1.01 | [65] 0.881 | [66] 0.96 | [67] 0.963 | [68] 0.93 | [69] 0.979 | [70] 0.942 | [71] 0.982 | [72] 0.984 | [73] 0.964 | [74] 0.981 | [75] 1.04 | [76] 0.978 | [77] 0.984 | [78] 0.962 | [79] 0.975 | [80] 0.95 | [81] 0.95 | [82] 0.988 | [83] 0.975 | [84] 0.985 | [85] 0.916 | [86] 0.916 | [87] 0.917 | [88] 0.987 | [89] 0.956 | [90] 0.988 | [91] 0.975 | [92] 0.976 | [93] 0.988 | [94] 0.983
